Bioassay records deposited in PubChem by several laboratories.
KLF5 inhibitor = suppresses KLF5 promoter-driven expression | inhibition, % at 5 µM | DLD-1 KLF5 promoter-luciferase reporter, luminescence | actives 0.23% (n = 290,000) | AID 1700;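 active means inhibition above a per-plate limit of that plate's mean compound inhibition plus 3 SD, cut at about 60% in these data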;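 further: 0% = DMSO wells and 100% = LY294002 at 200 µM; higher means less KLF5 promoter-driven luciferase light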
aSyn UTR inh = 5' untranslated region of α-synuclein, MLPCN primary screen. alpha-synuclein 5'UTR reporter, inhibitor activity. actives 0.82% (n = 300,000). inhibition, % (tested at 7.5 µM); in the data active means inhibition above about 60%;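 further: H4 neuroglioblastoma cells stably carrying SNCA 5'UTR luciferase fusion; 0% = DMSO wells and 100% = positive control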
APP 5UTR inh = APP translation inhibition | actives 0.82% (n = 190,000) | AID 1285 | inhibition, % at 2 µM | SH-SY5Y APP 5'UTR-luciferase reporter, luminescence;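 active means inhibition above a set limit, derived from the sample mean plus 3 SD, cut at about 45% in these data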
IEC-6 cytotox = counter-screen for KLF5 inhibitors: cytotoxicity in IEC-6 cells; IEC-6 cytotoxicity, luminescence viability; inhibition, % at 5 µM; actives 0.78% (n = 290,000);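 further: 0% = plate median of test compound wells and 100% = cytotoxic reference compound wells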
BaF3 parental = counter-screen for JAK2V617F inhibitors: parental Ba/F3 viability inhibitors. CellTiter-Glo ATP luminescence. inhibition, % at 5.6 µM. actives 1.1% (n = 220,000);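 active means inhibition above a per-campaign cutoff, the mean inhibition of all tested compounds plus 3 SD, cut at about 27% in these data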;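 further: 0% = DMSO wells and 100% = JAK Inhibitor I control wells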
Ba/F3 V617F tox = lowers viability of Ba/F3 cells expressing EpoR and JAK2V617F; AID 1446; actives 1.1% (n = 220,000); inhibition, % at 5.6 µM; ATP luminescence;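 active means inhibition above the campaign mean plus 3 SD over all tested compounds, cut at about 24% in these data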;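 further: cytokine-independent growth of Ba/F3 cells driven by EpoR plus mutant JAK2; 0% = DMSO-treated cells and 100% = JAK inhibitor I control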
IEC-6 tox confirm = IEC-6 cytotoxicity, confirmation assay | shares compounds with IEC-6 cytotox | IEC-6 rat intestinal epithelial viability, luminescence | inhibition, % at 5 µM | actives 63% (n = 1,900);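 further: 0% = vehicle and 100% = reference cytotoxic drug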
* = called active by the depositor; x = no result shown. Shown are actives, neighbours in structure and some others; about 2.2% of the full set was active somewhere. Unless noted, no stated cut-off is given here; in the data, active means inhibition above about 22%; inactive means the rest.

SMILES	KLF5 inhibitor	aSyn UTR inh	APP 5UTR inh	IEC-6 cytotox	BaF3 parental	Ba/F3 V617F tox	IEC-6 tox confirm
COc1cc(C(C)=O)ccc1Oc1ncccn1	-11.6	0.4	x	6.3	x	x	x
CC(C)C(CCNC1CCN(C)CC1)c1ccc(Cl)cc1 (stereo unspecified)	-47.6	-34.9	x	35.7*	x	x	56.5*
Cc1ccc(C)c(S(=O)(=O)/N=C2\C=C(NS(=O)(=O)c3ccccc3)C(=O)c3ccccc32)c1	10.0	20.4	x	-1.1	x	x	x
O=S(=O)(c1ccc2ccccc2c1)N(CC1CO1)c1ccccc1 (stereo unspecified)	6.4	17.1	3.2	-1.1	5.9	6.0	x
Cc1cccc(NC(=O)[C@H](Cc2c[nH]c3ccccc23)NC(=O)[C@@H]2Cc3ccccc3CN2)c1	20.0	31.6	x	-1.8	x	x	x
Cc1ccc(C(=O)N/C(=C\c2cn(C)c3ccccc23)C(=O)NCCCN2CCOCC2)cc1	-7.4	9.0	x	2.4	x	x	x
CC(Oc1ccc(Br)cc1)C(=O)Nc1nc(-c2ccccn2)cs1 (stereo unspecified)	21.3	45.4	x	49.7*	x	x	24.3*
O=C(CN1CCN(Cc2cccc(F)c2)CC1)Nc1ccccc1F	-13.3	-2.2	x	2.6	x	x	x
CCOc1ccccc1NC(=O)NNC(=O)CCc1ccc(OC)cc1	-30.4	29.7	x	-0.1	x	x	x
CCOC(=O)C1=C(C)N(CCCC(=O)O)C(=O)NC1c1cc2ccccc2c2ccccc12 (stereo unspecified)	x	2.5	x	x	x	x	x
COc1cc2ncnc(NCc3ccccc3Cl)c2cc1OC	4.5	6.2	11.2	22.2*	5.3	2.9	36.4*
CC(C)c1ccc(NC(=O)CCc2ccccc2)cc1	-63.7	-388.9	x	28.9*	x	x	52.3*
CCCCCCCCn1c2c(c(=N)c3ccccc31)CCC2	54.8	58.7	-9.7	39.6*	81.7*	99.4*	37.2*
CCCc1noc2c1/C(=N\O)CC(c1ccccc1)C2 (stereo unspecified)	-11.2	-5.3	-10.3	8.4	3.6	-0.2	x
O=C(O)c1ccc(N/N=C/c2ccc(-c3ccc(Br)cc3)o2)cc1	-27.2	-25.3	x	28.0*	x	x	27.9*
Cc1cc(Cl)cc(C)c1OCCn1ccnc1	37.7	3.5	x	43.5*	x	x	14.3
COc1cc2ncnc(NCc3ccc(F)cc3)c2cc1OC	6.4	19.0	x	25.4*	x	x	32.0*
COc1ccc(F)cc1Cn1nc(C(=O)O)c2ccccc2c1=O	-0.4	6.1	x	36.4*	x	x	21.3
Cc1ccc(NC(=O)c2nc(S(=O)(=O)Cc3ccccc3)ncc2Cl)cc1	12.6	35.6	x	97.0*	x	x	18.9
CCCc1nc2oc3c(NCCN(C)C)ncnc3c2c2c1CCCC2	11.4	-30.2	-9.8	3.5	-0.8	-1.4	x
CN(C)c1ncnc(N(C)C)c1[N+](=O)[O-]	1.2	19.8	x	3.4	-1.7	-0.6	x
CCc1nnc(NC(=O)c2cc(Cl)ccn2)s1	-86.9	-19.6	x	30.7*	x	x	18.4
COCCn1c(=NC(=O)c2ccc(S(=O)(=O)N3CCOCC3)cc2)sc2cc(S(N)(=O)=O)ccc21	-37.7	6.6	x	6.4	x	x	x
Cc1ccc(CNC(=O)CCc2nnc3ccc(N4CCC5(CC4)OCCO5)nn23)cc1	4.2	17.5	x	-1.4	x	x	x
COc1ccc(N(CC(=O)Nc2cc(Cl)ccc2C)S(=O)(=O)c2c(C)noc2C)cc1	43.2	78.5*	x	63.5*	x	x	44.0*
CC(C)c1ccc(NC(=S)NNC(=O)c2cccs2)cc1	-139.7	-95.3	-80.8	-5.3	1.8	-2.1	x
CC(=O)C(C(c1ccccc1)c1c[nH]c2ccccc12)[N+](=O)[O-] (stereo unspecified)	21.8	-29.8	x	32.2*	x	x	20.9
COc1cc2[nH]c(=S)nc(NCc3cccc(Cl)c3)c2cc1OC	-8.5	-18.0	x	26.9*	x	x	7.8
COc1ccc(-[n+]2c(C)cc(/C=C3\Sc4ccccc4N3C)cc2C)cc1	15.8	-3.5	82.9*	31.9*	96.9*	100.7*	65.3*
